According to PubChem BioAssay AID449762 (Southern Research Specialized Biocontainment Screening …, 2010):
About 1,900 (0.58%) of roughly 330,000 compounds were called active. Another 4% or so got no clear call; they are omitted. No stated cut-off is given here; in the data, inconclusive means inhibition above about 70% without an active follow-up result; inactive means below that. Not all results are given here. Results with a measured potency or affinity are listed apart.

Test: M. tuberculosis growth inhibition, HTS (AID 449762);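 further: bacterial growth assessed after seven days of incubation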
Conditions: M. tuberculosis H37Rv growth inhibition, 7H9 media; at 25 µM; active compounds read high

Q: For `CN(C)C(=O)CSc1nc2ccc(C(=O)c3ccccc3)cc2[nH]1`, which inhibition is on record?
A: Its inhibition is 1.68% (inactive).

Q: For `O=C(c1cccc([N+](=O)[O-])c1)N1CCOCC1`, which inhibition is on record?
A: Its inhibition is 5.5% (inactive).

Q: Which inhibition does the source give for `O=C(c1cccc(Cl)c1)N1CCN(c2ccc(N3CCOCC3)nn2)CC1` here?
A: The inhibition was 0.55% (inactive).

Q: For `COc1ccc(N2CCN(C(=O)C3CC(=O)N(c4ccc(C)cc4)C3)CC2)cc1` (stereo unspecified), which inhibition is on record?
A: Its inhibition is 5.21% (inactive).

Q: Which inhibition does the source give for `COc1cccc(CC2(CO)CCCN(Cc3ccccc3-c3ccco3)C2)c1` (stereo unspecified) here?
A: The inhibition was 5.57% (inactive).

Q: With `COc1cccc(C(=O)Nc2cccc(NC(=O)c3cccs3)c2)c1` as the compound, how does the inhibition read?
A: Its inhibition is 0.1% (inactive).

Q: With `S=c1[nH]nc(-c2ccncc2)n1/N=C/c1cn(-c2ccccc2)nc1-c1ccccc1` as the compound, how does the inhibition read?
A: The inhibition was 1.85% (inactive).

Q: Which inhibition does the source give for `O=C(CC1C(=O)NCCN1Cc1ccoc1)NCCc1ccc(Cl)cc1` (stereo unspecified) here?
A: Its inhibition is -3.28% (inactive).

Q: Which inhibition does the source give for `COC(=O)C1CSC(c2ccc(Cl)cc2)N1C(=O)c1ccccc1` (stereo unspecified) here?
A: Its inhibition is 3.7% (inactive).

Q: For `Cc1ccnc(N2CCC(C(=O)Nc3ccc4c(c3)OCO4)CC2)n1`, which inhibition is on record?
A: The inhibition was -6.75% (inactive).

Q: With `CCCn1nnnc1NC(=O)c1cc(Br)ccc1OC` as the compound, how does the inhibition read?
A: Its inhibition is 14.5% (inactive).

Q: With `CCCn1nnnc1NC(=O)COc1ccc(Cl)c(C)c1` as the compound, how does the inhibition read?
A: The inhibition was 0.41% (inactive).

Q: With `O=C(COC(=O)COc1ccccc1)Nc1cccc([N+](=O)[O-])c1` as the compound, how does the inhibition read?
A: Its inhibition is -0.12% (inactive).

Q: For `CC(CCc1ccc(O)cc1)NCCC(c1ccccc1)c1ccccc1` (stereo unspecified), which inhibition is on record?
A: The inhibition was 64.6% (inactive).

Q: With `COc1cc(OC)c(OC)cc1CCC(C)NC(=O)Cc1ccccc1` (stereo unspecified) as the compound, how does the inhibition read?
A: Its inhibition is 2.6% (inactive).

Q: Which inhibition does the source give for `CCOc1ccc(NC(=O)NNC(=O)C2CCC(C(C)(C)C)CC2)cc1` (stereo unspecified) here?
A: Its inhibition is -6.75% (inactive).

Q: With `O=C(O)CCC(=O)Nc1ccccc1Oc1ccccc1` as the compound, how does the inhibition read?
A: The inhibition was -2.18% (inactive).

Q: For `Cc1cc(C)cc(NC(=O)c2cccc(C(=O)Nc3cc(C)cc(C)c3)n2)c1`, which inhibition is on record?
A: Its inhibition is 5.97% (inactive).

Q: For `CN1C2CCC1/C(=C\c1ccccc1F)C(=O)/C2=C/c1ccccc1F`, which inhibition is on record?
A: The inhibition was 5.25% (inactive).

Q: For `CN1C2CCC1/C(=C/c1cccn1C)C(=O)/C2=C\c1cccn1C`, which inhibition is on record?
A: Its inhibition is 10.6% (inactive).

Q: For `C=CCOc1ccc(CNCC2CCCO2)cc1` (stereo unspecified), which inhibition is on record?
A: Its inhibition is -1.36% (inactive).

Q: With `Cc1noc(C)c1CSCC(=O)N(CC(C)C)c1c(N)n(Cc2ccccc2)c(=O)[nH]c1=O` as the compound, how does the inhibition read?
A: The inhibition was -5.68% (inactive).

Q: For `CC(=O)Nc1ccc(N2C(=O)c3ccc(S(=O)(=O)c4ccc(C(=O)O)cc4)cc3C2=O)cc1`, which inhibition is on record?
A: The inhibition was -2.44% (inactive).

Q: Which inhibition does the source give for `COc1ccc(C(=O)ON=C2C=C(C)C(=O)C(C)=C2)cc1` here?
A: Its inhibition is 63.5% (inactive).

Q: Which inhibition does the source give for `COc1ccc(S(=O)(=O)N=C2C=C(C)C(=O)C(C)=C2)cc1` here?
A: The inhibition was -12.4% (inactive).

Q: Which inhibition does the source give for `Cc1cc(C)n(C(=O)c2ccc(S(=O)(=O)N3CCOCC3)cc2)n1` here?
A: The inhibition was -3.21% (inactive).

Q: With `COc1ccccc1NC(=O)COC(=O)/C=C/c1ccc(OC)c(OC)c1` as the compound, how does the inhibition read?
A: The inhibition was 24.8% (inactive).

Q: Which inhibition does the source give for `COc1ccccc1OCCNC(=O)/C=C/c1ccc([N+](=O)[O-])cc1` here?
A: Its inhibition is 2% (inactive).

Q: Which inhibition does the source give for `Cn1c(=O)[nH]c(=O)c2c1nc(NCCCO)n2CCOc1ccccc1` here?
A: The inhibition was -8.75% (inactive).

Q: For `O=C(c1cc2ccccc2o1)N(Cc1nnc(-c2ccccc2Cl)o1)C1CC1`, which inhibition is on record?
A: Its inhibition is -0.85% (inactive).

Q: For `O=C(C1=COCCO1)N(Cc1nnc(-c2ccccc2Cl)o1)C1CC1`, which inhibition is on record?
A: The inhibition was 1.25% (inactive).

Q: For `CCOC(=O)N1CCN(C(=O)c2cc3ccc(OC)cc3[nH]2)CC1`, which inhibition is on record?
A: Its inhibition is -1.51% (inactive).

Q: With `COc1ccc(C(=S)N2CCC(C(N)=O)CC2)cc1Br` as the compound, how does the inhibition read?
A: Its inhibition is -5.29% (inactive).

Q: Which inhibition does the source give for `CC1CCCC(C)N1CC(O)COc1ccc(Cl)cc1` (stereo unspecified) here?
A: Its inhibition is -8.81% (inactive).

Q: With `COc1cc(OC)c(C(=O)/C=C/c2ccc(OCc3ccccc3)c(OC)c2)c(OC)c1` as the compound, how does the inhibition read?
A: The inhibition was 55.4% (inactive).

Q: With `COc1ccc(-c2cc(=Nc3ccc(C)cc3)c3ccccc3o2)cc1` as the compound, how does the inhibition read?
A: The inhibition was 18.3% (inactive).

Q: With `CCOc1ccc(N=c2cc(-c3ccc(OC)cc3)oc3ccccc23)cc1` as the compound, how does the inhibition read?
A: Its inhibition is 2.75% (inactive).

Q: With `Nc1ccc(C(=O)OCCCc2nc3ccccc3[nH]2)cc1` as the compound, how does the inhibition read?
A: The inhibition was 2.21% (inactive).

Q: Which inhibition does the source give for `Nc1ccc(C(=O)OCc2nc3cc4ccccc4cc3[nH]2)cc1` here?
A: Its inhibition is 3.37% (inactive).

Q: With `C/C=C(\C)CN1CCCC(CO)(Cc2ccccc2)C1` (stereo unspecified) as the compound, how does the inhibition read?
A: Its inhibition is 12.6% (inactive).

Q: Which inhibition does the source give for `Cc1nc(SCC(=O)N2CCNC2=O)c2ccccc2n1` here?
A: Its inhibition is 0.14% (inactive).

Q: For `N#CC(C(=O)NCCc1ccccc1)c1nc2ccccc2nc1N1CCOCC1` (stereo unspecified), which inhibition is on record?
A: The inhibition was 4.18% (inactive).

Q: Which inhibition does the source give for `CCCCCCNC(=O)C(C#N)c1nc2ccccc2nc1N1CCOCC1` (stereo unspecified) here?
A: The inhibition was 1% (inactive).

Q: Which inhibition does the source give for `CCCc1cc(=O)[nH]c(SCC(=O)c2cc(C)n(C)c2C)n1` here?
A: Its inhibition is 2.23% (inactive).

Q: For `Cc1sc2c(c1C)CN(C(C)(C)C)CN2C(=O)c1ccccc1`, which inhibition is on record?
A: The inhibition was -8.66% (inactive).

Q: With `COc1ccc(CCNc2nc(N3CCOCC3)nc(N3CCOCC3)n2)cc1OC` as the compound, how does the inhibition read?
A: The inhibition was -5.04% (inactive).

Q: For `COc1ccc(N2CCN(c3nc(NCCc4ccc(OC)c(OC)c4)nc(OC)n3)CC2)cc1`, which inhibition is on record?
A: The inhibition was -2.33% (inactive).

Q: Which inhibition does the source give for `Cc1ccc(CNC(=O)CN(C)S(=O)(=O)c2cnc[nH]2)cc1` here?
A: The inhibition was -4.45% (inactive).

Q: Which inhibition does the source give for `Cc1cccc(C)c1NC(=O)COc1ccccc1C(=O)Nc1ccc(Br)cn1` here?
A: Its inhibition is 3.17% (inactive).

Q: For `O=C(NC(=S)Nc1ccccc1Cl)C1CC1`, which inhibition is on record?
A: The inhibition was 11.2% (inactive).

Q: With `COc1cc(NC(=O)C2CCN(S(=O)(=O)c3cccc4nonc34)CC2)cc(OC)c1` as the compound, how does the inhibition read?
A: The inhibition was 2.95% (inactive).

Q: For `CCOC(=O)CC(=O)CSc1ncnc2c1nnn2-c1ccc(F)cc1`, which inhibition is on record?
A: Its inhibition is -7.23% (inactive).

Q: Which inhibition does the source give for `CCOC(=O)C(CC)Sc1ncnc2c1nnn2-c1ccc(F)cc1` (stereo unspecified) here?
A: The inhibition was -6.34% (inactive).

Q: For `COC(=O)c1cc(NC(=O)C(C)c2ccc(CC(C)C)cc2)ccc1O` (stereo unspecified), which inhibition is on record?
A: The inhibition was 20.8% (inactive).

Q: Which inhibition does the source give for `CC1CCCN(C(=O)COC(=O)c2cccc(NS(=O)(=O)c3ccccc3)c2)C1` (stereo unspecified) here?
A: Its inhibition is -11.8% (inactive).

Q: With `O=C(O)c1cccc(-c2nnn(Cc3ccccc3)n2)c1` as the compound, how does the inhibition read?
A: Its inhibition is -10.4% (inactive).

Q: With `O=C(Cn1nnc(-c2ccccc2)n1)OCc1ccccc1` as the compound, how does the inhibition read?
A: Its inhibition is -6.9% (inactive).

Q: Which inhibition does the source give for `CCCCc1nnc(NC(=O)C(=O)OCC)s1` here?
A: Its inhibition is -3.95% (inactive).

Q: With `Cc1ccsc1C(=O)Nc1cccc(-n2cnnn2)c1` as the compound, how does the inhibition read?
A: Its inhibition is -0.76% (inactive).

Q: Which inhibition does the source give for `CCN(CC)S(=O)(=O)c1ccc(/C=C/C(=O)OCC(=O)N(C)C)cc1` here?
A: The inhibition was 4.6% (inactive).

Q: For `CCN(CC)S(=O)(=O)c1ccc(/C=C/C(=O)OCC(=O)N(C(C)C)C(C)C)cc1`, which inhibition is on record?
A: The inhibition was 3.48% (inactive).
